Here are results for 26 compounds from PubChem BioAssay (Tox21).

Inconclusive results are not listed. Where a call stands in place of a potency, no number is given. More than one record can exist for a structure, and the calls need not agree. Active and inactive are the calls of the source. Calls come from the whole dose curve; as a rule, active = well fitted curve in the direction sought with a large enough effect in the repeat runs; inconclusive = weak or mixed curves; inactive = no such curve, though single readings can be large; an effect the other way counts as inactive or inconclusive.
Potency is the fitted concentration of half-maximal effect.

A short description of one experiment: qHTS assay to identify small molecule agonists of the sonic hedgehog signaling (Shh) pathway - cell viability counter screen (AID 1259366). Note: nearly all actives have a fitted effect of over 50% in size. To be noted: NIH/3T3 Gli1-Luc viability, CellTiter-Fluor, 24 h; series mostly up to 92.4 µM. Put shortly: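 After a 4hr attachment at 37C, NIH/3T3 cells bearing an integrated Gli1-driven luciferase reporter were dosed with compounds. Treatment lasted 24hr, with the final hour including CellTiter-Fluor for a fluorescence viability measurement.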
Take `COS(C)(=O)=O`: the Potency result was “inactive”.

Regarding `CCC(O)OC(O)CC` (configuration not stated), the Potency result is “inactive”.

On to `O=S(=O)(O)c1ccc2ccccc2c1`, for which the Potency result was “inactive”. Turning to `CCCCCCCCCCCCOCCO`, the Potency result is “inactive”. For `Fc1ccc(Br)cc1`, the Potency result is “inactive”.

In the case of `O=C(O)c1ccc(C(=O)O)cc1`, the Potency result was “inactive”. `CCCCCOC(C)=O`: the Potency entry was “inactive”. Still for that read-out and setting: the value for `CCCC(C)=O` was “inactive”. Same read-out and setting: next, `C=C(C)C(=O)OCCOCCOCCOC(=O)C(=C)C`: “inactive”; `CN(C)CCC(c1ccc(Cl)cc1)c1ccccn1` (configuration not stated): 61.3 µM (active) and inactive; `CCc1cccc(C)c1N`: “inactive”. Still for that read-out and setting: next, `O=C(O)CCCCCCCCCCC(=O)O`: “inactive”; `Cc1cc(C)c(C)cc1C`: “inactive”.

A further experiment in a line: qHTS assay to identify small molecule antagonists of the sonic hedgehog signaling (Shh) pathway - cell viability counter screen (AID 1259367). Note: nearly all actives have a fitted effect of over 55% in size. The conditions noted are these: NIH/3T3 Gli1-Luc viability, CellTiter-Fluor, 24 h; series mostly up to 92.4 µM. The procedure, abridged:
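NIH/3T3-derived Gli1-Luc reporter cells, 2,000/well, plated 4 hr before compound addition, then stimulated with conditioned medium for 24 hr at 37C. Viability measured in the same wells by CellTiter-Fluor fluorescence, reagent added at 23 hr for 1 hr.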
For orientation: In qHTS, concentration-response curves come from the screen itself.
Turning to `Cc1cccnc1`, the Potency entry was “inactive”. Same read-out and setting: the value for `CCCCCCCCCCCCc1ccccc1` was “inactive”. Still for that read-out and setting: the value for `CN(C)CCCN` was “inactive”. The same measure, in the same setting: the value for `c1ccc2scnc2c1` was “inactive”.

On to `OCC(CO)(CBr)CBr`, for which the Potency entry is “inactive”. Same read-out and setting: next, `CCCCCCCCCC`: “inactive”; `CC1=C(C)S(=O)(=O)CCS1(=O)=O`: “inactive”. For `O=c1[nH]nnc2ccccc12`, the Potency entry is “inactive”. The same measure, in the same setting: next, `COS(C)(=O)=O`: “inactive”; `O=S1(=O)CC=CC1`: 46.9 µM (active) and inactive. The same measure, in the same setting: the value for `CC1CCC(C(C)C)C(O)C1` (configuration not stated) was “inactive”. The same measure, in the same setting: next, `CCC(O)OC(O)CC` (configuration not stated): “inactive”; `CCN(CC)c1ccc(C(=O)c2ccccc2C(=O)O)c(O)c1`: “inactive”.

`Cc1cccc(O)c1`: the Potency result is “inactive”.

Regarding `O=S(=O)(O)c1ccc2ccccc2c1`, the Potency result is “inactive”.

Regarding `CCCCCCCCCCCCOCCO`, the Potency is 48.6 µM (active) and inactive. On the same count and under the same terms, the value for `Fc1ccc(Br)cc1` was “inactive”. On the same count and under the same terms, the value for `O=C(O)c1cc(C(=O)O)cc(S(=O)(=O)O)c1` was “inactive”. The same measure, in the same setting: the value for `O=C(O)c1ccc(C(=O)O)cc1` was “inactive”.
